Measurements from article PMC4336329 (PLoS ONE, 2015).
In all, about 310,000 compounds went through this assay and about 14,000 (4.5%) showed an effect of 50% or more. The effect is printed as a negative number. What follows is part of a selection rich in strong results, with near analogues and random picks from the rest.

Each molecule was assayed against human ether-à-go-go-related gene (hERG) potassium channel (human, UniProt Q12809) (assay: primary screen, population patch clamp on CHO cells stably expressing hERG; higher = less effect of the substance).
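Note: peak tail current of the secondary pulse compared with the same well before compound.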

Chain of human ether-à-go-go-related gene (hERG) potassium channel (Q12809 whole entry, looked up): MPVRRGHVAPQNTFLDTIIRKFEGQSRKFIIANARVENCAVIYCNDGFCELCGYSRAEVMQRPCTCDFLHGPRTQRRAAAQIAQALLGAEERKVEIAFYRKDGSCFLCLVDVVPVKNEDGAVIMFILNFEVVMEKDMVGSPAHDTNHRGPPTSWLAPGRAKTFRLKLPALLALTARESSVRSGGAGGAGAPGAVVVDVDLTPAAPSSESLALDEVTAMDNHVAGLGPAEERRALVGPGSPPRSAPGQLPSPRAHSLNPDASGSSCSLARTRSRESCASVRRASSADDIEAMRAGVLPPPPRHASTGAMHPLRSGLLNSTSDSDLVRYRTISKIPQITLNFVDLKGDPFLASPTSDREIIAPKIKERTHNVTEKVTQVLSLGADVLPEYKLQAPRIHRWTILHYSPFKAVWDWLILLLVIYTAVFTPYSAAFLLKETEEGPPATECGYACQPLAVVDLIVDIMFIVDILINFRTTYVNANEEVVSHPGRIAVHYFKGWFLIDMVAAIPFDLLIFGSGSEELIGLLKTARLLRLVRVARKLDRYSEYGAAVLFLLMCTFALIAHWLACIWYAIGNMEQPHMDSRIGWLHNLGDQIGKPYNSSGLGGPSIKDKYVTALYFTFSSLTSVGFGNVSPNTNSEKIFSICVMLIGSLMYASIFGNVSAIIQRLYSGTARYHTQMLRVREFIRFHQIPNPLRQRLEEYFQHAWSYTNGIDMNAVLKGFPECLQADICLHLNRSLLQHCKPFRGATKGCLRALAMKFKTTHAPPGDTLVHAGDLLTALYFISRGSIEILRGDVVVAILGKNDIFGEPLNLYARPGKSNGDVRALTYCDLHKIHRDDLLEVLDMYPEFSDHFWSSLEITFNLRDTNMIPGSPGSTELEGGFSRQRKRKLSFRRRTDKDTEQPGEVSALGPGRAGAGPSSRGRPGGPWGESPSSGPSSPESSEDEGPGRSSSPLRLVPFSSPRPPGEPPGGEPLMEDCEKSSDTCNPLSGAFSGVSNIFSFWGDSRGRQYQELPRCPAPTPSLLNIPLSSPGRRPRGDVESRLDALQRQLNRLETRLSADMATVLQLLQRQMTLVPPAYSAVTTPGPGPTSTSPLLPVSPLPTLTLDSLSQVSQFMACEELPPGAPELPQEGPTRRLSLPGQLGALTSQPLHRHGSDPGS

| Compound | hERG current change (%, negative = inhibition) at 10uM [%] |
| --- | --- |
| O=c1c2ccccc2n2c(-c3cccc(Cl)c3)nnc2n1Cc1ccccc1 | -11.8 |
| CCOc1cc2c(cc1OCC)C(c1ccc(OC)cc1)N(c1ccccc1)C(=O)C2 (stereo not drawn) | -57.5 |
| Cc1ccc(-c2cc(-c3ccc(C)cc3)[n+](C)o2)cc1.[O-][Cl+3]([O-])([O-])[O-] | -68.4 |
| CC(CC(=O)Nc1cccc(Cl)c1)c1ccccc1 (stereo not drawn) | -6.32 |
| Cc1ccc(-c2nn(CC(=O)N3CCOCC3)c(=O)c3ccccc23)cc1S(=O)(=O)N(C)C | -22.6 |
| Cc1nc(NCCc2ccccc2)c(C#N)c(C)c1[N+](=O)[O-] | 6.5 |
| S=C(NCC1CCCO1)N1CCN(c2ccccc2)CC1 (stereo not drawn) | 23.5 |
| O=C(c1cccc(C(F)(F)F)c1)N1CCC(O)(CS(=O)(=O)Cc2ccc(Cl)cc2)CC1 | 17.5 |
| CCn1c(SCc2ccc(C)cc2)nnc1C1CCN(S(=O)(=O)c2ccc(OC)cc2)CC1 | -64.5 |
| CC(Sc1nc(O)c(-c2ccccc2)c(=O)[nH]1)C(=O)Nc1ccc(Cl)cc1 (stereo not drawn) | 26.9 |
| Cc1onc(-c2ccccc2Cl)c1C(=O)Nc1ccc(S(=O)(=O)NCC2CCCO2)cc1 (stereo not drawn) | -10.5 |
| O=C(CSc1ncc(-c2ccccc2)nn1)NCc1ccco1 | -23.6 |
| CCOC(=O)N1CCC(NC(=O)c2cc(C(=O)Nc3ccc(S(=O)(=O)N4CCCCC4)cc3)ccc2CO)CC1 | 34.2 |
| COc1ccc(/C=N/NC(=O)C2CC2)c(OC)c1OC | 12.9 |
| COCCn1nnnc1CN(CCc1ccccc1)Cc1cc2ccc(C)cc2[nH]c1=O | -57.2 |
| Cl.O=C(c1cccs1)c1coc2ccc(O)c(CN(CCO)CCO)c12 | -41 |
| Cc1cccc(CSc2ccc3nnc(-c4cccs4)n3n2)c1 | 17.9 |
| CN1CCN(Cc2c(O)ccc3occ(C(=O)c4ccccc4)c23)CC1 | -39.3 |
| CCC1CCCCN1CCCNC(=O)CCNC(=O)Cn1cnc2ccccc2c1=O (stereo not drawn) | -0.683 |
| O=C(c1ccco1)N1CCN(C(=O)c2cc(Cl)nc3ccccc23)CC1 | -35.2 |
| CCC(=O)n1nc(-c2ccccc2)nc1NCc1ccccc1 | 10.9 |

| Compound | hERG current change (%, negative = inhibition) at 10uM [%] |
| --- | --- |
| CNS(=O)(=O)c1cccc2cccnc12 | 11.1 |
| O=S(=O)(c1ccc(Cl)cc1)N1CCC(O)(CN2CCN(Cc3ccccc3)CC2)CC1 | -75.8 |
| Cn1cnc(S(=O)(=O)NC2CCN(Cc3c(F)cccc3Cl)CC2)c1 | -18.6 |
| CC1(C)Cc2c(cnn2-c2ccc(F)cc2)C(NC(=O)CCCN2CCCCC2=O)C1 (stereo not drawn) | 2.89 |
| CCc1ccc(CN2CCC(Oc3ccc(C(=O)N4CCCCC4)cc3)CC2)cc1 | -78.4 |
| COc1ccc(C2c3ccc4ccccc4c3Oc3ncn(CCN(C)C)c(=N)c32)cc1 (stereo not drawn) | -77.2 |
| Cc1ccc(-n2cc(CN3CCN(Cc4nccn4C)CC3)c(-c3ccc(F)cc3)n2)cc1 | -26.8 |
| CCOC(=O)CCN(c1ccccc1)S(=O)(=O)c1ccc(-c2ccc(=O)[nH]n2)s1 | -29.3 |
| O=C(c1cccs1)N(CCN1CCCCC1)CC1CCCN(C2CCCC2)C1 (stereo not drawn) | 1.03 |
| Clc1cc(Br)ccc1OCCCNCc1ccccc1.O=C(O)C(=O)O | -30.1 |
| C=CCNc1cnn(-c2ccc(C)cc2)c(=O)c1Sc1ccc(C)cc1 | -79.4 |
| Nc1nc(SCC(=O)Nc2ccc([N+](=O)[O-])cc2Br)n[nH]1 | 3.65 |
| Cc1csc(NC(=O)CSc2nnc(-c3ccoc3C)n2C(C)c2ccccc2)n1 (stereo not drawn) | -74.1 |
| O=C(N/C(=C\c1ccccc1)C(=O)N1CCOCC1)c1ccccc1Cl | 0.479 |
| S=c1[nH]nc(COc2ccccc2)n1/N=C/c1ccncc1 | 7.06 |
| CCOc1nc(Nc2ccc(OC)c(Cl)c2)nc(N2CCN(c3ccc(OC)cc3)CC2)n1 | 14.9 |
| Cc1ccc(CNC(=O)CN2CCN(c3ccc(F)cc3)CC2)cc1 | -50.8 |
| O=C(Nc1cccc(Cl)c1)c1cnn2cccnc12 | 7.19 |
| COc1ccc(-c2[nH]ncc2CNCCc2ncccc2C)cc1F | -41.7 |
| O=C(CN1CCOCC1)Nc1ccc(F)cc1 | 2.97 |
| Cc1onc(-c2ccccc2)c1C(=O)NCc1ccc(Cl)cc1 | 13.8 |

| Compound | hERG current change (%, negative = inhibition) at 10uM [%] |
| --- | --- |
| Cc1cc2nc3n(c2cc1C)CC1CC(C(=O)NCCc2cccs2)N(C)C31 (stereo not drawn) | -38.5 |
| N#CCCn1c(=S)[nH]c2ccccc21 | 12.9 |
| CCc1cc(OCCCCNCc2ccccc2)ccc1Cl.O=C(O)C(=O)O | -25.6 |
| Nc1nnc(SCC(=O)Nc2ccccc2N2CCOCC2)s1 | 3.88 |
| CCN(CC)CCCOC(=O)c1ccc(OC)cc1O.Cl | -40.9 |
| Cc1cccc(C(=O)NC(=S)N2CCN(c3ccc([N+](=O)[O-])cc3)CC2)c1 | -2.77 |
| O=S(=O)(NCC(c1cccnc1)N1CCOCC1)c1ccccc1 (stereo not drawn) | 4.6 |
| COc1ccc(N2CCN(c3nc(Nc4ccc(C)c(F)c4)nc(N4CCCC4)n3)CC2)cc1 | 8.35 |
| CCn1ccnc1CNCc1ccc(OCC(O)CN(C)Cc2ccccc2)cc1 (stereo not drawn) | -11.7 |
| COc1ccc(NC(=O)C2CCCN2S(=O)(=O)c2cccc3cccnc23)c(OC)c1 (stereo not drawn) | -6.73 |
| CCCCCN=Cc1c(C)[nH]n(-c2nc3ccccc3s2)c1=O | -65.5 |
| COC(=O)c1c(NC(=O)COC(=O)c2ccc(NC(=O)CC#N)cc2)sc2c1CCCCC2 | 17.6 |
| CCCC[C@@H]1C[C@H]1[C@@H](NC(=O)c1ccco1)c1ccc(Cl)cc1 | -50.2 |
| O=C(NCc1ccncc1)C1CCN(S(=O)(=O)c2cc(Cl)ccc2Cl)CC1 | -18.9 |
| S=c1[nH]nc(-c2cc(-c3ccsc3)n[nH]2)n1-c1cccc2ccccc12 | -12.6 |
| CS(=O)(=O)NNC(=O)Cn1nnc(-c2cc(C(F)(F)F)cc(C(F)(F)F)c2)n1 | 19.7 |
| CCN(CC)CCn1c(SCC(=O)NCCC2=CCCCC2)nc2c(sc3ccccc32)c1=O | 35.5 |
| Cc1c(NS(=O)(=O)c2ccc(NC3CCCC3)c([N+](=O)[O-])c2)c(=O)n(-c2ccccc2)n1C | -19.7 |
| Cc1cccc(C(=O)NNS(=O)(=O)c2ccccc2[N+](=O)[O-])c1 | 1.16 |
| COc1cc2c(cc1OC)CN(C(=O)/C=C/c1cccc([N+](=O)[O-])c1)CC2 | -31.2 |
| CCc1ccc(-c2cc(C)no2)cc1S(=O)(=O)N1CCOc2ccc(C)cc21 | 13.1 |

| Compound | hERG current change (%, negative = inhibition) at 10uM [%] |
| --- | --- |
| COc1ccc(OCC(=O)N(Cc2cccs2)C2CCS(=O)(=O)C2)cc1 (stereo not drawn) | -6.75 |
| CCOc1cccc(CN2CCCC(CNC(=O)c3cccc(OC)c3OC)C2)c1 (stereo not drawn) | -9.11 |
| COc1ccccc1NCC(O)COc1ccc(C(C)(C)C)cc1.O=C(O)C(=O)O (stereo not drawn) | 6.79 |
| CC(C)CC1NC(=O)N(Cc2nc3ccccc3s2)C1=O (stereo not drawn) | -32.5 |
| O=C(Nc1ccccc1N1CCOCC1)c1ccc(F)c(S(=O)(=O)N2CCOCC2)c1 | -12.6 |
| COc1ccc(F)cc1S(=O)(=O)NCC(c1ccco1)N1CCc2ccccc2C1 (stereo not drawn) | -30.4 |
| COC(=O)Oc1ccc(/C=N/NS(=O)(=O)c2ccccc2)cc1OC | 21.2 |
| C/C(CC(=O)N(C(C)C)C(C)C)=N\NC(=O)COc1ccc(Cl)cc1Cl | -22.6 |
| COc1ccc(C2C3=C(CC(C)(C)CC3=O)Oc3ncn(Cc4ccco4)c(=N)c32)cc1 (stereo not drawn) | -68.3 |
| Cc1cccc2cc(CN(CC3CCCO3)C(=O)c3cccnc3)c3nnnn3c12 (stereo not drawn) | -5.82 |
| Cl.NC1=NC(c2cccc(Cl)c2)N(CCc2ccc(F)cc2)C(N)=N1 (stereo not drawn) | 15.6 |
| O=C(N/N=C/c1ccc(O)cc1O)C(=O)N/N=C/c1ccc(O)cc1O | 14.1 |
| COc1cc(OC)cc(C(=O)Nc2ccc3c(c2)CCCN3C(=O)c2cccs2)c1 | -2.41 |
| CCn1cc([N+](=O)[O-])c(C(=O)N2N=C(c3ccccc3)CC2c2ccc([N+](=O)[O-])cc2)n1 (stereo not drawn) | -37.2 |
| COc1cccc(CNC(=O)CCC2CCCN(C(=O)c3cc(C)[nH]n3)C2)c1 (stereo not drawn) | 31.9 |
| Cc1nc(-c2cccnc2)sc1C(=O)Nc1ccc(Cl)cc1 | -29.2 |
| COc1ccc(S(=O)(=O)N(CC(=O)N2CCOCC2)c2cc(Cl)ccc2OC)cc1OC | -16.6 |
| Fc1ccc(C(c2nnnn2C2CCCC2)N(Cc2ccco2)CC2CCCO2)cc1 (stereo not drawn) | -28 |
| CC(C)c1ccc(S(=O)(=O)N2CCN(C(=O)C3CCN(C(=O)c4ccc(F)cc4)CC3)CC2)cc1 | -53.7 |
| CCOc1ccc(S(=O)(=O)NCCC(=O)NCC2(N3CCCCC3)CCCCC2)cc1 | -33.2 |
| CCC1C(=O)NCCN1C(=O)c1ccc2nc(Cc3cccc(Cl)c3)oc2c1 (stereo not drawn) | -18.6 |
